mIDH1 inhibitor = qHTS for Inhibitors of mutant isocitrate dehydrogenase 1 (IDH1): qHTS; Isocitrate dehydrogenase [NADP] cytoplasmic (Homo sapiens), O75874; IDH1-R132H enzyme, NADPH consumption, diaphorase/resazurin fluorescence; Potency, µM (series often up to 76.6 µM), for the others: at the highest dose activity change, negative = inhibition, usual class: inhibitors; hit rate 0.093% among 390,000; also: potency is read from the fitted curve at half-maximal effect; nearly all actives have a fitted effect of over 65% in size
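IDH1-R132H (0.5 ug/mL dispensed) in pH 7.5 Tris buffer was preincubated 30 min with compound, then given a substrate mix of 0.016 mM NADPH and 2 mM alpha-KG for 80 min at room temperature; remaining NADPH was read by diaphorase/resazurin fluorescence.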
rTrxR1 inhibitor = qHTS Assay for Inhibitors of Mammalian Selenoprotein Thioredoxin Reductase 1 (TrxR1): qHTS | Thioredoxin reductase 1, cytoplasmic (Rattus norvegicus), O89049 | recombinant rTrxR1, NADPH fluorescence consumption, selenite substrate | Potency, µM (highest dose often 114 µM), inactives show top-dose activity change, negative = inhibition, hits mostly inhibitors | hit rate 1% among 390,000 | AID 588453, 2011; also: potency is read from the fitted curve at half-maximal effect; nearly all actives have a fitted effect of over 65% in size
Target sequence (O89049 whole entry, looked up): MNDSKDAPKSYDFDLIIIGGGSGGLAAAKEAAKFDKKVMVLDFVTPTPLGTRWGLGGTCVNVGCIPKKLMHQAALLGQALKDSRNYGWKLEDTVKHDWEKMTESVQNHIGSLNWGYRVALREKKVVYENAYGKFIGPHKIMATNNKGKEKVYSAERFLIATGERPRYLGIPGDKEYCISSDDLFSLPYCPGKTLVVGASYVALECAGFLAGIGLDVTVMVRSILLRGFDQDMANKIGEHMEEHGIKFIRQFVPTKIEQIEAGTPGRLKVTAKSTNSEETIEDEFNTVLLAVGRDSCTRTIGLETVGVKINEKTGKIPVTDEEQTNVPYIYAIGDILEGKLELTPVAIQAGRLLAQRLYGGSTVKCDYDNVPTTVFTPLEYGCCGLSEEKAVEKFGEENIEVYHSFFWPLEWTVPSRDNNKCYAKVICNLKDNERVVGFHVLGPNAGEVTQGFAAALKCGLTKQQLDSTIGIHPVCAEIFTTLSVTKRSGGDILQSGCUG
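Rat TrxR1 (90 nM in the dispensed reagent) was pre-reduced with 400 uM NADPH for 5 min at room temperature, then incubated with compound for 15 min. After 400 uM selenite was added, NADPH fluorescence (Ex 340/Em 450 nm) was followed for 8 min.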
GLS inhibitor = qHTS for Inhibitors of Glutaminase (GLS); hit rate 0.21% among 410,000; Glutaminase kidney isoform, mitochondrial (Homo sapiens), O94925; Potency, µM (titrated, usually from 45.5 µM), inactives show at the top dose activity change, negative = inhibition, actives largely listed as inhibitors; GLS enzymatic activity, qHTS titration; also: potency is read from the fitted curve at half-maximal effect
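hKGA in 45 mM KH2PO4 pH 8.2, 0.02% Tween-20 with pin-transferred compounds; 1 mM L-glutamine (stock) plus glutamate oxidase/HRP/Amplex Red coupling added. Fluorescence read initially and after 30 min at RT.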
PKM2 act = qHTS Assay for Activators of Human Muscle isoform 2 Pyruvate Kinase; Pyruvate kinase PKM (Homo sapiens), P14618; AID 1631, 2009; Potency, µM (titrated, usually from 57.5 µM), without a hit: at the highest dose activation, most hits filed as activators; purified PKM2, Kinase-Glo ATP luminescence, activation; response scale: 0% is enzyme alone, no compound; hit rate 0.34% among 260,000; also: potency is read from the fitted curve at half-maximal effect; nearly all actives have a fitted effect of over 55% in size
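Kinase-Glo luminescence reports ATP generated from ADP (0.1 mM) and PEP (0.5 mM) by purified hPK-M2 after 1 h at room temperature, pH 7.2 imidazole buffer; intermediate enzyme activity allows detecting inhibitors and activators.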
TrxR1 substrate = qHTS Assay for Substrates of Mammalian Selenoprotein Thioredoxin Reductase 1 (TrxR1): qHTS. Potency, µM (highest dose often 114 µM), for the others: at the top dose activity change, negative = substrate turnover. purified TrxR1 substrate turnover, NADPH consumption readout. hit rate 0.01% among 390,000. Thioredoxin reductase 1, cytoplasmic (Rattus norvegicus), O89049. AID 588456, 2011; also: potency is read from the fitted curve at half-maximal effect; nearly all actives have a fitted effect of over 50% in size
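Rat TrxR1, dispensed at 90 nM, was prereduced with 400 uM NADPH (final) for 5 min at ~22 deg C, then incubated with compound 15 min before 400 uM selenite. A first-read NADPH fluorescence drop versus no-compound background flagged substrates.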
LDHA block = qHTS assay for inhibitors of human lactate dehydrogenase; hit rate 0.15% among 480,000; purified LDHA, NADH/diaphorase-resazurin fluorescence; hits give low values; activity change, % (values are at about 110 or 230 µM); L-lactate dehydrogenase A chain (Homo sapiens), P00338; in the data active = activity change below about -30%; inconclusive = mostly about -25% to -30%;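 also: plate controls were DMSO wells for no effect and wells without enzyme for full effect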
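Remaining NADH was detected by diaphorase (0.133 mg/mL) converting 37 µM resazurin to fluorescent resorufin, read at 0 and 20 minutes. The preceding 5-minute room-temperature reaction used 2 nM LDHA, 0.2 mM sodium pyruvate and 0.06 mM NADH at pH 7.4.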
Numbers without * were called inactive; ? = inconclusive; . = no result shown; ! = not confirmed by another sample; [ ] = another dose, or the depositor's remark. This is a sample that favours compounds with a hit; in the whole collection about 1.4% have one here. Unless noted, calls follow the shape of the dose curve; as a rule, active = well fitted curve in the direction sought with a large enough effect; inconclusive = small, poorly fitted or top-dose-only effect, or another doubt; inactive = no such curve, though single readings can be large; an effect the other way counts as inactive or inconclusive. Unless noted, % is scaled to controls: 0 for no effect and ±100 for the full control effect.

SMILES	mIDH1 inhibitor	rTrxR1 inhibitor	GLS inhibitor	PKM2 act	TrxR1 substrate	LDHA block
CC(NC(=O)c1n[nH]c(=O)c2ccccc12)c1ccc(F)c(F)c1 (stereo not given)	.	.	.	.	.	4
Nc1nc(-c2ccccc2)c(CCCOc2ccc(NC(=O)CBr)cc2)c(=O)[nH]1	-6%	45µM*	5%	.	-5%	-12
Cc1[nH]c2ccccc2c1C1C(c2ccccc2)=NN=C(C(C)C)N1O (stereo not given)	9%	45µM*	14%	15%	-9%	-7
CN(CCCC(=O)N1CCc2ccccc2C1)S(=O)(=O)c1ccc(F)cc1	.	.	.	.	.	-11
CCCNC(=O)c1ccc2c(c1)NC(=O)CS2	.	.	.	.	.	-1
Cc1ccc(-n2c(Cc3cccc4ccccc34)n[nH]c2=S)c(C)c1	-6%	-11%	10µM*	7%	-11%	-6
CCc1cc(=O)oc2cc(C)c(CN3CCCC3)c(O)c12	5%	-21%	3%	0%	5%	-10
COC(=O)c1cn[nH]c1NC(=S)Nc1ccc(C)cc1Cl	3%	?	8%	-3%	5%	-4
Cc1cccc(/C=N/Nc2cc(C(F)(F)F)ccc2Cl)c1	.	.	.	.	.	1
Cc1ccc(NC(=O)CN2C(=O)N/C(=C/c3ccc(C)o3)C2=O)cc1	8%	?	11%	26%	-7%	-1
CC(=O)c1ccc(-n2c(CCC(=O)O)ccc2-c2ccc(Cl)cc2)cc1	-7%	1%	13%	.	4%	-8
Cn1nc(-c2ccccn2)nc2c(=O)n(C)c(=O)nc1-2	29%	?	-5%	6%	35µM*	14
N#Cc1c(-c2ccc(Cl)cc2)cc(-c2ccc(Br)cc2)c(C#N)c1N	.	.	.	.	.	8
Cc1ccc(Nc2nc(CN3CCN(S(=O)(=O)c4ccc(F)c(F)c4)CC3)cs2)cc1	.	.	.	.	.	-1
O=C1CCC(=O)N1c1ccccc1-c1ccccc1	-1%	-6%	9%	-1%	0%	-3
Cc1cc(C)c(NC(=O)CSc2ncc(-c3ccc(F)cc3)o2)c(C)c1	.	.	.	.	.	-15
Oc1cccc(C2c3[nH]c4ccccc4c3CCN2Cc2ccoc2)c1 (stereo not given)	-11%	40µM*	9%	0%	6%	-121*
COc1ccc(-c2c(C#Cc3ccsc3)c3ccccc3n2C)cc1	10%	10µM*	-9%	-1%	14%[57.1 µM]	5
CN(C)S(=O)(=O)c1cc(NC(=O)COC(=O)/C=C/c2ccco2)ccc1Cl	3%	3.5µM*	-8%	8%	-6%	3
COc1cc(C2c3c(n[nH]c3C)C(=O)N2c2ccc(C)cc2)ccc1O (stereo not given)	4%	32µM*	7%	0%	7%[57.1 µM]	2
Cn1c(-c2ccccc2)csc1=N	.	.	.	.	.	-49*
COc1cccc(/C=C/C(=O)C23CC4CC(CC(C4)C2)C3)c1OC	.	.	.	.	.	5
CCOC(=O)C1(C)Oc2ccccc2C(C(=O)OC)=C1C(=O)OC (stereo not given)	0%	32µM*	-9%	.	2%	-7
O=C(CNC(=O)c1ccc(-c2ccccc2)cc1)OCc1ncc(-c2ccccc2)o1	.	.	.	.	.	4
CCOC(=O)c1ccc(N2C(=O)CC(Sc3nnc(C)s3)C2=O)cc1 (stereo not given)	2%	5.6µM*	0%	?	6%	-2
SMILES	mIDH1 inhibitor	rTrxR1 inhibitor	GLS inhibitor	PKM2 act	TrxR1 substrate	LDHA block
O=C(COC(=O)c1nc(-c2ccccc2)n(-c2ccccc2)n1)Nc1cc(F)ccc1F	.	.	.	.	.	1
Cc1ncc(-c2ccc(S(=O)(=O)Nc3ccc(C)c(C)c3)cc2)o1	.	.	.	.	.	18
CC(C)CC(NC(=O)/C(=C/c1ccccc1)NC(=O)c1ccccc1)C(=O)O (stereo not given)	.	.	.	.	.	7
CC(=O)N1c2ccccc2-c2nnc(SCc3ccccc3)nc2OC1C (stereo not given)	.	.	.	.	.	1
Oc1c(C(c2ccccc2Cl)N2CCCC2)ccc2cccnc12 (stereo not given)	-15%	7.1µM*	9%	-2%	-2%	3
CN(C)CCCN(C(=O)CCOc1ccccc1)c1nc2c(F)cccc2s1	7%	0.45µM*	12%	23%	18%[57.1 µM]	-1
CCSc1nnc([C@@H](NC(=O)OC(C)(C)C)C(C)CC)o1 (stereo not given in full)	.	.	.	.	.	2
CCCSc1ncc(Cl)c(C(=O)Nc2ccccc2C(=O)OC)n1	.	.	.	.	.	-3
CCOc1ccc(NC(=O)CSC2=C(C#N)C(c3ccc(Cl)cc3)C3=C(CCCC3=O)N2)cc1 (stereo not given)	.	.	.	.	.	-5
NC(=O)NNc1ccccc1	.	.	6%	.	.	.
CCN(CC)c1ccc(/C=N/n2c(=S)[nH]nc(C)c2=O)cc1	-1%	-22%	24%	5%	-13%	-31*
Oc1cccc(CNC(c2ccccc2)c2ccccc2)c1	.	.	.	.	.	-5
CCc1ccc(NC(=O)CSc2ncc(-c3ccc(F)cc3)o2)cc1	.	.	.	.	.	2
Nc1cc(OC(=O)c2cccs2)nn1S(=O)(=O)c1ccccc1	2%	-1%[57.1 µM]	3%	-2%	12%[57.1 µM]	-1
CC(C)c1nnc(NC(=O)c2nc(S(=O)(=O)Cc3ccccc3F)ncc2Cl)s1	0%	50µM*	6%	.	0%	0
CC(=O)N1CC(=O)N=C1SCC(=O)Nc1nc(C)c(-c2ccccc2)s1	-1%	13%[57.1 µM]	-9%	20µM*	-3%[57.1 µM]	-2
Cc1ccccc1C(=O)NNc1ncnc2c1cnn2C	0%	10%[57.1 µM]	2%	-4%	0%[57.1 µM]	9
CN(C)c1ccc(NC(=O)c2ccc3ccccc3c2)cc1	.	.	.	.	.	4
